According to PubChem BioAssay AID720536 (National Center for Advancing Translational Sciences (NCATS), 2013):
About 650 (41%) of roughly 1,600 compounds were called active. Roughly 39% stayed inconclusive and do not appear here. The call rests on the fitted dose curve; in most records, active means well fitted inhibition curve with a large enough effect; inconclusive means small, poorly fitted or top-dose-only effect; inactive means no such curve, though single readings can be large or run the other way. The set was probably picked from earlier hits. Only a selection was taken, and actives are over-represented in it overall.

Assay: qHTS for Inhibitors of TGF-b: CCL64 Cells Orthogonal Assay for Cherry Picks; further: nearly all actives have a fitted effect of over 65% in size
Details: CCL64 CAGA-GFP reporter, TGF-b stimulated, GFP fluorescence, 18 h; series mostly up to 46.1 µM
Text: TGF-b is a main component in the TGF-b signaling pathway which plays diverse roles in cellular and development pathways. TGF-b is the mediated by the transcription factors Smads. Although the Smad-dependent pathway is the primary canonical TGF-b signaling node, TGF-b1 can also activate alternative signaling pathways, including those involving MAPK (ERK, JNK and p38). This interaction may mediate or enhance Smad-dependent responses, or can exert Smad-independent effects. The complexity of this signaling cascade allows the TGF-b superfamily to perform unique, overlapping or redundant functions. We believe that targeting the TGF-beta pathway at the Smad-transcription factor level may eliminate the consequences of disrupting the entire pathway and offer specificity without affecting other signaling pathways. Smad3 is the primary transducer of TGF-b's signals and Smad3 regulates many functions attributed to TGF-b signaling. We hypothesize that Smad3 inhibitors will selectively eliminate Smad3-specific TGF-beta signals without undesired off-target effects. We aim to identify Smad3-small molecule antagonists using a quantitative high throughput screening (qHTS) approach. A high-throughput assay was developed to screen the NIH Molecular Libraries Small Molecule Repository (MLSMR). This is a cell based assay, where TGF-b is tagged with GFP. This orthogonal assay was run using CCL64 cells (as opposed to HepG2); activity was desired in this assay as this indicated the hits identified from the screen are not a cell-based artifact. MH087449NIH Chemical Genomics Center [NCGC] NIH Molecular Libraries Probe Centers Network [MLPCN] MLPCN Grant: MH087449 Assay Submitter (PI): Sushil Rane, National Institute of Diabetes and Kidney Diseases
Suspensions of trypsinized CCL64 CAGA-GFP cells were dispensed into white, tissue culture-treated, solid 1536-well plates at 5uL/well (1000 cells/well final concentration) in DMEM medium supplemented with 1% FBS. Plates were incubated at 37 degrees C for 2 hours, after which 23 nL of compounds or DMSO were delivered to each well using a pin tool. One uL of recombinant TGF-beta in DMEM (1% FBS) was then dispensed (500 pg/mL final concentration), and plates were incubated at 37 degrees C for 18 hours. The plates were measured on an Acumen eX3 Explorer plate reader for GFP fluorescence (ex488/em500-530). GFP values were calculated by determining the mean GFP fluorescence of individual cells, and compiling these values for each well to determine a total well GFP signal. The %Activity was determined from the corrected fluorescence values. A titration of the known TGF-B inhibitor SB431542 was included to monitor plate performance, while unstimulated […] (-TGF-B) control wells were used to normalize %Activity of identified inhibitors; unstimulated wells corresponded to 100%Activity (full inhibition), while stimulated cell controls (+DMSO) were used to normalize 0%Activity (no inhibition). Concentration-response curves were fitted to the signals arising from the resulting fluorescence. The concentration-effect curves were then classified based on curve quality (r2), response magnitude and degree of measured activity, and compounds were subsequently categorized based on their curve class.
Potency means the concentration at half of the fitted maximal effect.

SMILES	Potency
O=C(Nc1ccc(C2CC2(Cl)Cl)cc1)c1cccc([N+](=O)[O-])c1 (centres undefined)	14.6 µM (active)
CCCOc1ccc(F)cc1-c1cc(C(=O)Nc2ccc(F)c(Cl)c2)[nH]n1	25.9 µM (active)
COc1cccc2sc(N(CCCN(C)C)C(=O)CCS(=O)(=O)c3ccccc3)nc12	2.91 µM (active)
Cc1cccc(CS(=O)(=O)c2ncc(Cl)c(C(=O)Nc3ccc(F)cc3)n2)c1	4.61 µM (active)
CN(C)CCNC(=O)c1ccc(Cl)c2cc3ccccc3nc12	4.61 µM (active)
COc1cc(NC(=O)COC(=O)c2ccc([N+](=O)[O-])s2)cc(OC)c1OC	inactive
COc1ccc(CNC(=O)C[C@H]2C[C@H](C(=O)N3CCOCC3)[C@@]3(CCC4CCCC4)c4[nH]c5ccc(Cl)cc5c4CCN3C2=O)cc1OC	5.17 µM (active)
CN(C)c1nc(N)nc(CSc2nnnn2-c2cccc3ccccc23)n1	inactive
COc1ccc(-c2onc(C)c2-c2ccc3c(c2)OCCO3)c(O)c1	14.6 µM (active)
Cc1ccc(CN2CC(N3CCC(Cc4ccccc4)CC3)CS2(=O)=O)cc1 (centres undefined)	inactive
Cc1ccc(C)c(S(=O)(=O)N2CCN(CC(=O)Nc3ccc([N+](=O)[O-])cc3)CC2)c1	inactive
CCCOc1ccccc1C1CC(=O)Nc2cc3c(cc21)OCO3 (centres undefined)	13 µM (active)
COc1c(C(C)C)oc2cc3oc(=O)ccc3cc12	inactive
Fc1cc(F)c2nc(Nc3nc4c(F)cccc4s3)sc2c1	inactive
Cc1cccc2sc(N(CCCN(C)C)C(=O)CCS(=O)(=O)c3ccccc3)nc12	3.26 µM (active)
Cc1ccc(S(=O)(=O)Nc2ccc3c(c2)C(=O)N([C@H](C)CO)C[C@@H](C)[C@@H](CN(C)C(=O)Nc2cccc4ccccc24)O3)cc1	inactive
OCC1OC(n2cnc3c(N4CCCC4)ncnc32)C(O)C1O (centres undefined)	inactive
COc1ccc(CC(=O)Nc2ccccc2NC(=O)c2ccco2)cc1OC	inactive
Cc1nc(/N=C(\N)NC(=O)NC2CCCCC2)nc2ccccc12	20.6 µM (active)
CC(=NNC(=S)N1CCCCCC1)c1ccccn1	4.11 µM (active)
COc1cccc(CNc2nc(NCc3ccccc3OC)nc3ccsc23)c1	18.4 µM (active)
COc1cc(NC(=O)c2[nH]cnc2C(N)=O)cc(C(=O)Nc2cccc(C(F)(F)F)c2)c1	9.2 µM (active)

SMILES	Potency
COC(=O)COc1cccc2c(=O)n(CC(=O)NCc3ccccc3)ccc12	inactive
Cn1c(=O)n(C)c2cc(S(=O)(=O)N3CCCc4ccccc43)ccc21	inactive
CCOC(=O)C1=C(N)N(c2ccc(C)cc2)C2=C(C(=O)CCC2)C1c1cccs1 (centres undefined)	23.1 µM (active)
O=C(CCC(=O)N1CCN(S(=O)(=O)c2ccc(Cl)cc2)CC1)NCc1cccc(C(F)(F)F)c1	inactive
OCCCNc1nccc(-c2cc(Nc3cccc(Cl)c3)ncn2)n1	1.3 µM (active)
COc1ccc2nc(N3CCN(C(=O)c4ccc([N+](=O)[O-])o4)CC3)sc2c1	inactive
Clc1ccc2c(c1)C1=C(C(c3ccncc3)O2)C(c2ccc(Br)cc2)n2ncnc2N1 (centres undefined)	10.3 µM (active)
Cc1cc(C)cc(N(CC(=O)N2CC=C(c3ccccc3)CC2)S(=O)(=O)c2c(C)noc2C)c1	10.3 µM (active)
CC1CCc2c(nc3ncnn3c2Nc2ccc(OC(F)(F)F)cc2)C1 (centres undefined)	inactive
CCCc1cc(-c2n[nH]c(=S)n2CC)c2ccccc2n1	inactive
Clc1ccc(Nc2nc(-c3cccs3)cs2)nc1	29.1 µM (active)
O=C(NC1=CC(=O)c2ccccc2C1=O)c1ccccc1	3.66 µM (active)
O=C(/C(=C/c1cccc(Cl)c1)c1nc2ccccc2[nH]1)c1ccccc1	4.61 µM (active)
c1ccc2cc3c(NCCN4CCOCC4)ccnc3cc2c1	13 µM (active)
COc1cc(NC(=O)c2ccccc2NS(=O)(=O)c2ccc(Cl)s2)cc(OC)c1	4.61 µM (active)
CC(=O)c1ccc(-c2cnc3c(NC=O)cc(-c4cccc(NS(C)(=O)=O)c4)cn23)cc1	5.17 µM (active)
Cc1cccc(NC(=O)c2nc(S(=O)(=O)Cc3ccccc3)ncc2Cl)c1	2.59 µM (active)
COc1cc(/C=C2\Oc3ccc(C#Cc4ccc(O)cc4)cc3C2=O)cc(OC)c1	5.17 µM (active)
Cc1ccc(-c2nc3ccc(Br)cn3c2Cc2ccccc2C(F)(F)F)cc1	inactive
O=[N+]([O-])c1ccccc1S(=O)(=O)Nc1cccc2cccnc12	8.2 µM (active)
O=C(Nc1ccc(Br)cn1)c1ccc([N+](=O)[O-])o1	13 µM (active)
COc1ccc(-c2csc(NC3OC(=O)c4ccccc43)n2)cc1 (centres undefined)	11.6 µM (active)
